Source: PubChem
Lmaj promast: reduces viability of Leishmania major promastigotes; resazurin fluorescence viability; inhibition, % at 10 µM; 9% of 200,000 active; in the data active = inhibition above about 50%;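 note: promastigotes grown with compound for 44 hours at 28 °C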
CHOP inh: blocks CHOP induction under ER stress; CHO-K1 CHOP-promoter luciferase, tunicamycin-induced, 15-18 h; inhibition, % at 10 µM; 3.8% of 220,000 active;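 active = compounds that reduced the stress-induced luciferase reporter signal by more than about 70% of percent inhibition, limit read from the data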
WT yeast gro inh: growth inhibition of WT yeast, mitochondrial fusion screen; AID 1362; inhibition, % at 10 µM; mitochondrial fusion phenotypic screen, WT strain; 2.1% of 190,000 active; in the data active = inhibition above about 58%; tested in S. cerevisiae
Arbovirus anti: blocks arbovirus infection; arbovirus infection cell-based antiviral screen; inhibition, % at 10 µM; 0.37% of 200,000 active; AID 1251; in the data active = inhibition above about 30%
A number is an active result; 0 = inactive; - = no result given; ! = not active in a repeat. Hits are enriched below; roughly 12% of the tested compounds scored in any of these assays.

SMILES	Lmaj promast	CHOP inh	WT yeast gro inh	Arbovirus anti
FC(F)(F)c1ccc(Nc2nnnc3ccccc23)cc1	0	0	0	0
COc1cc(/C=C2\SC(=O)N(CC(=O)Nc3cccc(C)c3)C2=O)cc([N+](=O)[O-])c1O	0	0	0	0
COC(=O)c1ccc(/C=C/C(=O)c2ccc(OC)cc2)cc1	0	0	0	0
CCOC(=O)c1[nH]c2c(c1-c1ccccc1)C(=O)CC(c1ccc(OC)c(OC)c1)C2 (centres undefined)	54	0	0	0
Cc1ccc(N2CCOCC2)c2c1C(=O)c1ccccc1C2=O	0	0	0	0
COC(=O)c1cc(Nc2cc(C)c3ccc(O)cc3n2)cc(C(=O)OC)c1	-	71.0	-	-
CC1CCCc2sc3nc(N4CCN(CCO)CC4)n4ncnc4c3c21 (centres undefined)	91	0	0	0
O=C(CCNC(=O)c1ccccc1Cl)Nc1ccc2c(c1)OCO2	0	0	0	0
Cc1ccc(C)c(N2CC(C(=O)O)CC2=O)c1 (centres undefined)	0	0	0	0
CN1CCCN(Cc2nc(-c3cccc(C(F)(F)F)c3)no2)CC1	99.2	0	0	0
CCCCCCCc1c(C)nc(N2CCOCC2)[nH]c1=O	0	72	0	0
O=C(Nc1cccc(F)c1)NC1CCCCC1	0	0	0	0
Cc1nonc1C(=O)N/N=C/c1ccncc1	0	0	0	0
CCOc1ccccc1NC(=O)CCC(=O)Nc1ccccc1OCC	0	0	0	0
COc1ccc(C(=O)/C=C/c2ccc(OC(=O)c3cc(OC)c(OC)c(OC)c3)cc2)cc1	65.0	0	0	0
Cc1ccc(-c2csc(NC(=O)C3CCN(S(=O)(=O)c4cccs4)CC3)n2)cc1	76	0	0	0
O=C(Nc1ccc(Cl)cc1)OC(CN1CCCCC1)C(F)(F)F (centres undefined)	0	74.2	0	0
Cc1ccccc1S(=O)(=O)Nc1ncnc2scc(-c3ccccc3)c12	0	0	0	57.8
CCN(CCCNC(=O)CC(C(=O)N1CCc2ccccc21)n1ccnc1)c1ccccc1 (centres undefined)	100	0	0	0
COC(=O)/C=C/c1sc2nc(C)cc(C)c2c1N=CN(C)C	0	0	0	44.5
CCSC(=O)NC1CCCCC1	-	0	-	-
N#CC1=C(N)Oc2c(oc(CO)cc2=O)C1c1ccccc1[N+](=O)[O-] (centres undefined)	-	0	-	-
COc1ccc(-c2cc(N)n(S(=O)(=O)c3ccc(F)cc3)n2)cc1OC	51	0	0	0
OC(COC(c1ccccc1)c1ccccc1)CN1CCc2ccccc2C1 (centres undefined)	0	0	0	0
CN1C(=O)C(C(=O)NC(C)(C)C)C2c3ccccc3OC13CCCCC23 (centres undefined)	0	0	0	0
SMILES	Lmaj promast	CHOP inh	WT yeast gro inh	Arbovirus anti
CC1(C)CC(=O)C2=C(C1)OC(N)=C(C#N)C21C(=O)N(Cc2ccccc2Cl)c2ccccc21 (centres undefined)	59	0	0	0
CCN(CC)C(=O)CC(c1cc(OC)c(OC)c(OC)c1)c1c(OC)cc(OC)c2c(-c3ccccc3)cc(=O)oc12 (centres undefined)	-	0	-	-
CCOC(=O)C(C)(C)N(Cc1ccc(Cl)cc1)S(=O)(=O)c1ccc(Cl)c([N+](=O)[O-])c1	99	0	0	0
COc1ccc(C(c2nnnn2Cc2ccc(F)cc2)N2CCN(c3ccc(OC)cc3)CC2)cc1 (centres undefined)	94	0	0	0
CCOC(=O)Cc1nnc(Nc2ccc(C)cc2C)c2ccccc12	0	0	0	0
Cc1ccc(S(=O)(=O)N(CC(=O)NCCSCc2ccco2)c2cc(C)ccc2C)cc1	100	-	-	-
COc1cc(CNC(C)(C)CO)ccc1OCC(=O)Nc1ccc(Br)cc1	100.5	0	0	0
COC(=O)C(Cc1ccccc1)NC(=O)COc1ccc(C(C)(C)C)cc1 (centres undefined)	0	92.6	0	0
CC(=O)Nc1ccc(S(=O)(=O)NCC(=O)OC(C)c2ccccc2Cl)cc1 (centres undefined)	0	0	0	0
COc1ccc(NC(=O)C2CCC(C(C)(C)C)CC2)cc1S(=O)(=O)N1CCCCC1 (centres undefined)	99.2	0	0	0
O=C(CCCCN1CCCCC1)c1ccc2c(c1)Cc1ccccc1-2	100	0	0	0
CC[C@@H](C)C(N)c1cn([C@@H](CCC(=O)O)C(=O)N2CCNCC2)nn1 (some centres undefined)	0	0	0	0
O=C(Nc1ccc2c(c1)OCO2)C(c1ccc(Cl)cc1)N1CCN(C(=O)c2ccco2)CC1 (centres undefined)	50	0	0	0
C/C(=C\C(=O)c1ccccc1)Nc1ccc(O)cc1	0	0	0	0
Cc1noc(C)c1CN1C(=O)NC2(CCCCCCC2)C1=O	100.0	0	0	0
CCNC(=S)/N=C(\N)Nc1nc(C)c2cc(C)ccc2n1	81.4	0	0	0
CCCc1c(OCCCCc2nn[nH]n2)ccc(C(C)=O)c1O	0	0	0	35!
O=C(CNC(=O)c1cccs1)c1ccc(F)cc1	0	0	0	0
COc1cc(/C=N/NC(=O)c2nc3ccccn3c2C)cc(OC)c1O	0	0	0	0
O=C(Nc1ccccc1)Nc1cccc(C(F)(F)F)c1	0	0	0	0
CC(=O)c1sc(-c2ccc(Cl)cc2)nc1C	0	0	0	0
CCS(=O)(=O)c1ccc(O)c(NC(=O)Nc2cccc3ccccc23)c1	-	0	-	-
O=C(NC(=S)Nc1ccccc1N1CCCCC1)c1ccco1	0	0	73	0
Nc1ccc(-c2nc3ccccc3[nH]2)cc1	0	0	0	0
Cc1ccc(NC(=S)NCCSc2ccc(Cl)cc2)c(C)c1	0	0	73.3	0
SMILES	Lmaj promast	CHOP inh	WT yeast gro inh	Arbovirus anti
O=C(Nc1ccc(N2CCCC2)c(S(=O)(=O)Nc2cccc(C(F)(F)F)c2)c1)c1cccs1	92	90	0	0
CSc1ncc(Cl)c(C(=O)Nc2ccccc2Cl)n1	0	0	0	0
O=C(Oc1cccc2cccnc12)c1ccc(Br)o1	0	0	0	0
COc1ccc(CCNC(=O)c2cc(C3CC3)on2)cc1OC	-	0	-	-
Cn1c(N)c(C(=O)CCl)c(=O)n(Cc2ccccc2)c1=O	62	0	0	0
Cc1cc(C(=O)CN2CCC(C)CC2)c(C)n1-c1ccc(F)cc1	91	0	0	0
CCOC(=O)c1c(NC(=O)CC2Nc3ccccc3NC2=O)sc(C)c1C (centres undefined)	58	0	0	0
c1ccc(C(CN2CCOCC2)c2ccccc2)cc1	0	0	0	0
C/C(CCC1CC(C)OC1=O)=N/Nc1nc(-c2ccccc2)cs1 (centres undefined)	76	0	0	0
CCOC(=O)CC1=NN(c2ccccc2)C(=O)/C1=C\c1ccc(N(C)C)cc1	96.0	0	0	0
C=CCC1(/C=N/O)CCOC(C)(C)C1 (centres undefined)	-	0	-	-
CC(C)(C)c1cc(/C=N/O)cc(C(C)(C)C)c1O	0	0	79.8	0
Cc1cc(C)cc(N(C(=O)c2csnn2)C(C(=O)NC(C)(C)C)c2cccnc2)c1 (centres undefined)	0	0	0	0
Cc1nc(NC(=O)COc2ccccc2)sc1C(=O)Nc1ccccc1	0	0	0	0
CCn1c2ccccc2c2cc(NC(=O)COC(=O)c3cc(Cl)c(N)cc3OC)ccc21	-	0	-	-
